A number with no mark means an inactive call. Records with an inconclusive call do not appear. A call without a number means that no potency is given here. Activity calls are given as the source filed them. Unless noted, calls follow the shape of the dose curve; as a rule, active = well fitted curve in the direction sought with a large enough effect; inconclusive = small, poorly fitted or top-dose-only effect, or another doubt; inactive = no such curve, though single readings can be large; an effect the other way counts as inactive or inconclusive.
How the values were obtained:
[1] = target: Cytochrome P450 3A4 (Homo sapiens) (UniProt P08684); assay: qHTS Assay for Inhibitors and Substrates of Cytochrome P450 3A4 (AID 884); also: nearly all actives have a fitted effect of over 50% in size
Chain of Cytochrome P450 3A4 (Homo sapiens) (P08684 whole entry, looked up): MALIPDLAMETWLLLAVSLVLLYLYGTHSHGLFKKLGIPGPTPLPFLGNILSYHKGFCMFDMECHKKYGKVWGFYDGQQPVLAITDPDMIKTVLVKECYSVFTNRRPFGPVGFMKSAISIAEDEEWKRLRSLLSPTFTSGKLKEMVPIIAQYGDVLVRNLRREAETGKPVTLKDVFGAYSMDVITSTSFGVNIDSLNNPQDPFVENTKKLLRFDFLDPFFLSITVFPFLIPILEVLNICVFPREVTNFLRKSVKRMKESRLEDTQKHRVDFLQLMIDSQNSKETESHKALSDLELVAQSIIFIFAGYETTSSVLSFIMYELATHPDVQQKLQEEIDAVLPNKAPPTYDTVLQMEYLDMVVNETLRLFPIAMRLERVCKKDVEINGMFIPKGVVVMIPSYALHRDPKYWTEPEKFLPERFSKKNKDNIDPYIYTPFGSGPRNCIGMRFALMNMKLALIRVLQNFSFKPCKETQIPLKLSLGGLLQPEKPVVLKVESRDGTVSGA
Outline: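 20 nM human CYP3A4 with 25 uM Luciferin-PPXE (at KM) in 200 mM KPO4, preincubated 10 min with compound; NADPH regeneration started a 60 min RT reaction. Luciferin detected by luminescence, normalized to 57 uM ketoconazole as full inhibition.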

[2] = target: Cytochrome P450 3A4 (Homo sapiens) (UniProt P08684); assay: qHTS Assay for Activators of Cytochrome P450 3A4 (AID 885); also: potency is read from the fitted curve at half-maximal effect; nearly all actives have a fitted effect of over 65% in size
Outline: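 20nM CYP3A4 + 25uM Luciferin-PPXE (=KM), 200mM KPO4; cpd 10 min RT; NADPH regen, 60 min RT; stop w/ detection buffer, 20 min; luminescence. Normalized to 57 uM ketoconazole.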

[3] = Confirmation and Secondary Assay for Modulators of Hemoglobin Beta Chain Splicing at IVS2 654 locus (AID 910);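 also: HeLa cells stably carrying EGFP split by mutant beta-globin IVS2-654 intron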
Outline: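 HeLa cells stably expressing EGFP interrupted by β-globin IVS2-654 intron, seeded overnight in Opti-MEM/2% FCS, then treated 2 days at 37 °C. Restored splicing read as total peak GFP intensity per well by laser scanning cytometry (488 nm excitation, 500–520 nm emission); 500 nM antisense PNA as control.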

[4] = Confirmation and Secondary Assay for Modulators of Hemoglobin Beta Chain Splicing at IVS2 705 locus (AID 930);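 also: HeLa cells stably expressing the EGFP-705 splicing reporter; GFP fluorescence per well restored by corrected splicing of the IVS2-705 intron in EGFP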
Outline: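 Stable HeLa line with EGFP disrupted by mutant beta-globin intron 2 (705). Overnight attachment, then 2 days of compound at 37C, 5% CO2. Signal: peak GFP intensity summed over objects 5-250 µm.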

[5] = target: ATP-dependent 6-phosphofructokinase (Trypanosoma brucei brucei) (UniProt O15648); assay: qHTS Assay to Find Inhibitors of T. brucei phosphofructokinase: hit validation (AID 492961);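 also: luminescence reports ADP formed as PFK phosphorylates fructose-6-phosphate with ATP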
Chain of ATP-dependent 6-phosphofructokinase (Trypanosoma brucei brucei) (O15648 whole entry, looked up): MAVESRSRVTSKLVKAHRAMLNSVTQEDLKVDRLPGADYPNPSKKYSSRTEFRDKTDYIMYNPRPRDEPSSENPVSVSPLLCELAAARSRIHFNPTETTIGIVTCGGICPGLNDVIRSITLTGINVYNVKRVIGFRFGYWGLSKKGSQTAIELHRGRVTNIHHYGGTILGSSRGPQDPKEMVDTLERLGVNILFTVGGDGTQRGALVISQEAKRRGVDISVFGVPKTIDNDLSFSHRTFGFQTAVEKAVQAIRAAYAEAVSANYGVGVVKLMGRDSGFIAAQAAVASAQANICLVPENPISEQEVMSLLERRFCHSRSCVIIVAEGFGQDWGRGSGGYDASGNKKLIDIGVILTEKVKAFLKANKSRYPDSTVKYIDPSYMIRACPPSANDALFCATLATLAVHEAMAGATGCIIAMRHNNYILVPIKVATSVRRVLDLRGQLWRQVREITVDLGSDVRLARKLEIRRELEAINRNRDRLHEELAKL
Outline: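 Compounds titrated; %activity normalized to 0x and 1x enzyme controls, curve-fitted. Readout: ADP-Glo luminescence after 45 min room-temperature reaction of 1.25 nM PFK, 0.1 mM ATP, 0.5 mM F6P, pH 8.0.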

[6] = target: Ubiquitin carboxyl-terminal hydrolase 1 (Homo sapiens) (UniProt O94782); assay: Inhibitors of USP1/UAF1: Pilot qHTS (AID 504865);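 also: rhodamine fluorescence freed from ubiquitin-rhodamine substrate followed over time; top concentration of the series differs between compounds; nearly all actives have a fitted effect of over 35% in size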
Chain of Ubiquitin carboxyl-terminal hydrolase 1 (Homo sapiens) (O94782 whole entry, looked up): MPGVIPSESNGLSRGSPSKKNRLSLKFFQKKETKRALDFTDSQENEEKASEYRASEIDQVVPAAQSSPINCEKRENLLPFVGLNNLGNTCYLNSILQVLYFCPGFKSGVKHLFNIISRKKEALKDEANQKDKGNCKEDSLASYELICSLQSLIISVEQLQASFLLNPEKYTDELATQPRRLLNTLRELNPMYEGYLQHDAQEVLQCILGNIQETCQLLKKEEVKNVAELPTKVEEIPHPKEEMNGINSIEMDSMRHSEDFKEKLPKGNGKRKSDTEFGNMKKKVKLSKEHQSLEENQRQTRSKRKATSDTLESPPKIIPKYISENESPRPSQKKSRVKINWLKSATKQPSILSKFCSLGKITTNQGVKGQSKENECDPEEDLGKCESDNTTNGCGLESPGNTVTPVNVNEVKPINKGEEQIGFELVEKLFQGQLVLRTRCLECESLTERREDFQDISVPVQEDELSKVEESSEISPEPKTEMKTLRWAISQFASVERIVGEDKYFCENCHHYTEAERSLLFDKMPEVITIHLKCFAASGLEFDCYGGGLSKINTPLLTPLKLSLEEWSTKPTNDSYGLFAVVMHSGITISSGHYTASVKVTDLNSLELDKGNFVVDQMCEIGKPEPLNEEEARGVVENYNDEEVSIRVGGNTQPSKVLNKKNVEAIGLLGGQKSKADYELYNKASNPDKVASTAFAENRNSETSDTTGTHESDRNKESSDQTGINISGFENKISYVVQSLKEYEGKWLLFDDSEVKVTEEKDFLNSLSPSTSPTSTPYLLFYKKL
Outline: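 USP1/UAF1 complex (1nM) preincubated with compound 15 min at room temperature, then Ub-Rho substrate (150nM final) added. Fluorescence read kinetically at 480/540 nm, 6 reads every 60 seconds. Buffer: 50mM HEPES pH 7.8, 0.5mM EDTA, 0.1 mg/ml BSA, 1mM TCEP, 0.01% Tween-20.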

[7] = target: Luciferin 4-monooxygenase (Photinus pyralis) (UniProt P08659); assay: Biochemical firefly luciferase enzyme assay for NPC (AID 624030);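 also: purified P. pyralis luciferase at 10 nM with luciferin and ATP substrate; nearly all actives have a fitted effect of over 70% in size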
Chain of Luciferin 4-monooxygenase (Photinus pyralis) (P08659 whole entry, looked up): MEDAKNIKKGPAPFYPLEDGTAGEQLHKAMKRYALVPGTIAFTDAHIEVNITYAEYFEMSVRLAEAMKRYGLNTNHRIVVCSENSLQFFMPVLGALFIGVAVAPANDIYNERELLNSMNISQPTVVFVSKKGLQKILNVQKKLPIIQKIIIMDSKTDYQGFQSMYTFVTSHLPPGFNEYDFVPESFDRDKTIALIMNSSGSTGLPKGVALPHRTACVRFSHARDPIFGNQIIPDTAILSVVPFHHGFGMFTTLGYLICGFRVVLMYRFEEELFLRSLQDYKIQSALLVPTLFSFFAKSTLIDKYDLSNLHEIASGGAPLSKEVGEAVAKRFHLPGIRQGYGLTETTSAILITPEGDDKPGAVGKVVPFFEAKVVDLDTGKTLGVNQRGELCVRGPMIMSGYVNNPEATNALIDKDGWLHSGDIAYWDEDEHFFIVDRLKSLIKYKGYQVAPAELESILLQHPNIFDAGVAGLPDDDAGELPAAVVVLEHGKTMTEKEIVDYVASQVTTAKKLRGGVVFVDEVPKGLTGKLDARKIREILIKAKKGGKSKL
Outline: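 Purified P. pyralis luciferase at 10 nM in 50 mM Tris Acetate (final), luminescence read within 5 minutes of enzyme addition to compounds. Activity normalised to PTC124 versus DMSO; concentration-response curves classed by r2, magnitude and activity.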

[8] = S16 Schwann cell viability assay (CellTiter-Glo assay) (AID 624031);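 also: cellular ATP luminescence as a viability measure; nearly all actives have a fitted effect of over 70% in size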
Outline: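 Native S16 Schwann cells (rat), serum-containing medium, overnight attachment then 24 h drug exposure at 37 °C/5% CO2. CellTiter-Glo ATP signal; normalized to cell-free and vehicle wells.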

[9] = S16 Schwann cell PMP22 intronic element beta-lactamase assay (AID 624044; calls by dose curve; also: nearly all actives have a fitted effect of over 15% in size)
Outline: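 Rat S16 Schwann cells with beta-Lac driven by a PMP22 intronic element, compound-treated 24 h at 37 °C. LiveBLAzer FRET B/G read: 460 nm normalized to potassium clavulanate vs DMSO; 535 nm FRET as viability; concentration-effect curves classified.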

[10] = qHTS profiling for inhibitors of Plasmodium falciparum proliferation (AID 504749); also: nearly all actives have a fitted effect of over 60% in size; details: P. falciparum in erythrocytes, SYBR Green DNA, 72 h; at 28.7 µM (top of the series); parasite line B
Outline: (§1)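 Readout was DNA-dye fluorescence from lysed cultures, ex 485/em 535 nm. Parasitized red cells had grown 72 h with compound; data scaled between 0.29 uM artemisinin and DMSO wells and corrected using vehicle-only plates.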

[11] = system: 3D7; assay: as above; details: P. falciparum in erythrocytes, SYBR Green DNA, 72 h; series mostly up to 12.8 µM
Outline: as §1

[12] = system: AA1029; assay: as above; details: P. falciparum in erythrocytes, SYBR Green DNA, 72 h; series mostly up to 12.8 µM
Outline: as §1

[13] = system: AS120; assay: as above; details: P. falciparum in erythrocytes, SYBR Green DNA, 72 h; series mostly up to 12.8 µM
Outline: as §1

[14] = system: ATS95; assay: as above; details: P. falciparum in erythrocytes, SYBR Green DNA, 72 h; series mostly up to 12.8 µM
Outline: as §1

[15] = system: CP191; assay: as above; details: P. falciparum in erythrocytes, SYBR Green DNA, 72 h; series mostly up to 12.8 µM
Outline: as §1

[16] = system: CP192; assay: as above; details: P. falciparum in erythrocytes, SYBR Green DNA, 72 h; series mostly up to 12.8 µM
Outline: as §1

[17] = system: CP194; assay: as above; details: P. falciparum in erythrocytes, SYBR Green DNA, 72 h; series mostly up to 12.8 µM
Outline: as §1

[18] = system: CP201; assay: as above; details: P. falciparum in erythrocytes, SYBR Green DNA, 72 h; series mostly up to 12.8 µM
Outline: as §1

[19] = system: CP203; assay: as above; details: P. falciparum in erythrocytes, SYBR Green DNA, 72 h; series mostly up to 12.8 µM
Outline: as §1

[20] = system: CP211; assay: as above; details: P. falciparum in erythrocytes, SYBR Green DNA, 72 h; series mostly up to 12.8 µM
Outline: as §1

[21] = system: CP215; assay: as above; details: P. falciparum in erythrocytes, SYBR Green DNA, 72 h; series mostly up to 12.8 µM
Outline: as §1

[22] = system: CP237; assay: as above; details: P. falciparum in erythrocytes, SYBR Green DNA, 72 h; series mostly up to 12.8 µM
Outline: as §1

[23] = system: CP238; assay: as above; details: P. falciparum in erythrocytes, SYBR Green DNA, 72 h; series mostly up to 12.8 µM
Outline: as §1

[24] = system: CP252; assay: as above; details: P. falciparum in erythrocytes, SYBR Green DNA, 72 h; series mostly up to 12.8 µM
Outline: as §1

[25] = system: CP256; assay: as above; details: P. falciparum in erythrocytes, SYBR Green DNA, 72 h; series mostly up to 12.8 µM
Outline: as §1

[26] = system: CP260; assay: as above; details: P. falciparum in erythrocytes, SYBR Green DNA, 72 h; series mostly up to 12.8 µM
Outline: as §1

[27] = system: CP262; assay: as above; details: P. falciparum in erythrocytes, SYBR Green DNA, 72 h; series mostly up to 12.8 µM
Outline: as §1

[28] = system: CP265; assay: as above; details: P. falciparum in erythrocytes, SYBR Green DNA, 72 h; series mostly up to 12.8 µM
Outline: as §1

[29] = system: CP266; assay: as above; details: P. falciparum in erythrocytes, SYBR Green DNA, 72 h; series mostly up to 12.8 µM
Outline: as §1

[30] = system: CP268; assay: as above; details: P. falciparum in erythrocytes, SYBR Green DNA, 72 h; series mostly up to 12.8 µM
Outline: as §1

[31] = system: CP269; assay: as above; details: P. falciparum in erythrocytes, SYBR Green DNA, 72 h; series mostly up to 12.8 µM
Outline: as §1

[32] = system: CP286; assay: as above; details: P. falciparum in erythrocytes, SYBR Green DNA, 72 h; series mostly up to 12.8 µM
Outline: as §1

[33] = system: CP291; assay: as above; details: P. falciparum in erythrocytes, SYBR Green DNA, 72 h; series mostly up to 12.8 µM
Outline: as §1

[34] = system: CP297; assay: as above; details: P. falciparum in erythrocytes, SYBR Green DNA, 72 h; series mostly up to 12.8 µM
Outline: as §1

[35] = system: CP305; assay: as above; details: P. falciparum in erythrocytes, SYBR Green DNA, 72 h; series mostly up to 12.8 µM
Outline: as §1

[36] = system: CP315; assay: as above; details: P. falciparum in erythrocytes, SYBR Green DNA, 72 h; series mostly up to 12.8 µM
Outline: as §1

[37] = system: CP325; assay: as above; details: P. falciparum in erythrocytes, SYBR Green DNA, 72 h; series mostly up to 12.8 µM
Outline: as §1

[38] = system: CP329; assay: as above; details: P. falciparum in erythrocytes, SYBR Green DNA, 72 h; series mostly up to 12.8 µM
Outline: as §1

[39] = system: CP335; assay: as above; details: P. falciparum in erythrocytes, SYBR Green DNA, 72 h; series mostly up to 12.8 µM
Outline: as §1

[40] = system: DFO2036; assay: as above; details: P. falciparum in erythrocytes, SYBR Green DNA, 72 h; series mostly up to 12.8 µM
Outline: as §1

[41] = system: DIV17; assay: as above; details: P. falciparum in erythrocytes, SYBR Green DNA, 72 h; series mostly up to 12.8 µM
Outline: as §1

[42] = system: DIV30; assay: as above; details: P. falciparum in erythrocytes, SYBR Green DNA, 72 h; series mostly up to 12.8 µM
Outline: as §1

[43] = system: Dd2; assay: as above; details: P. falciparum in erythrocytes, SYBR Green DNA, 72 h; series mostly up to 12.8 µM
Outline: as §1

[44] = system: ECU; assay: as above; details: P. falciparum in erythrocytes, SYBR Green DNA, 72 h; series mostly up to 12.8 µM
Outline: as §1

[45] = system: FAB9; assay: as above; details: P. falciparum in erythrocytes, SYBR Green DNA, 72 h; series mostly up to 12.8 µM
Outline: as §1

[46] = system: GB4; assay: as above; details: P. falciparum in erythrocytes, SYBR Green DNA, 72 h; series mostly up to 12.8 µM
Outline: as §1

[47] = system: HB3; assay: as above; details: P. falciparum in erythrocytes, SYBR Green DNA, 72 h; series mostly up to 12.8 µM
Outline: as §1

[48] = system: JCK; assay: as above; details: P. falciparum in erythrocytes, SYBR Green DNA, 72 h; series mostly up to 12.8 µM
Outline: as §1

[49] = system: P93_24; assay: as above; details: P. falciparum in erythrocytes, SYBR Green DNA, 72 h; series mostly up to 12.8 µM
Outline: as §1

[50] = system: P94_40; assay: as above; details: P. falciparum in erythrocytes, SYBR Green DNA, 72 h; series mostly up to 12.8 µM
Outline: as §1

[51] = system: PAD; assay: as above; details: P. falciparum in erythrocytes, SYBR Green DNA, 72 h; series mostly up to 12.8 µM
Outline: as §1

[52] = system: PC15; assay: as above; details: P. falciparum in erythrocytes, SYBR Green DNA, 72 h; series mostly up to 12.8 µM
Outline: as §1

[53] = system: PC26; assay: as above; details: P. falciparum in erythrocytes, SYBR Green DNA, 72 h; series mostly up to 12.8 µM
Outline: as §1

[54] = system: PC49; assay: as above; details: P. falciparum in erythrocytes, SYBR Green DNA, 72 h; series mostly up to 12.8 µM
Outline: as §1

[55] = system: SC27B; assay: as above; details: P. falciparum in erythrocytes, SYBR Green DNA, 72 h; series mostly up to 12.8 µM
Outline: as §1

[56] = system: TAB113; assay: as above; details: P. falciparum in erythrocytes, SYBR Green DNA, 72 h; series mostly up to 12.8 µM
Outline: as §1

[57] = system: W2; assay: as above; details: P. falciparum in erythrocytes, SYBR Green DNA, 72 h; series mostly up to 12.8 µM
Outline: as §1

In the case of C[C@@]12CCC(=O)C=C1C=CC1C2CC[C@]2(C)C1CC[C@@]21CCC(=O)O1 (some centres not stated), the Potency [1] is reported as “inactive”, the Potency [2] is reported as 15.8 µM (active) and the Potency [3] is reported as “inactive”. The Potency [4] was “inactive”, the outcome [5] was “inactive” and the Potency [6] was “inactive”. For the same compound, the Potency [7] was “inactive”, the outcome [8] was “inactive” and the Potency [9] was “inactive”. The activity, negative = inhibition [10] was -24.2%, the Potency [11] was “inactive” and the Potency [12] was “inactive”. The Potency [13] was “inactive”, the Potency [14] was “inactive” and the Potency [15] was “inactive”. The Potency [16] was “inactive”, the Potency [17] was “inactive” and the Potency [18] was “inactive”. For the same compound, the Potency [19] was “inactive”, the Potency [20] was “inactive” and the Potency [21] was “inactive”. For the same compound, the Potency [22] was “inactive”, the Potency [23] was “inactive” and the Potency [24] was “inactive”. The Potency [25] was “inactive”, the Potency [26] was “inactive” and the Potency [27] was “inactive”. The Potency [28] was “inactive”, the Potency [29] was “inactive” and the Potency [30] was “inactive”. For the same compound, the Potency [31] was “inactive”, the Potency [32] was “inactive” and the Potency [33] was “inactive”. For the same compound, the Potency [34] was “inactive”, the Potency [35] was “inactive” and the Potency [36] was “inactive”. For the same compound, the Potency [37] was “inactive”, the Potency [38] was “inactive” and the Potency [39] was “inactive”. The Potency [40] was “inactive”, the Potency [41] was “inactive” and the Potency [42] was “inactive”. The Potency [43] was “inactive”, the Potency [44] was “inactive” and the Potency [45] was “inactive”. For the same compound, the Potency [46] was “inactive”, the Potency [47] was “inactive” and the Potency [48] was “inactive”. For the same compound, the Potency [49] was “inactive”, the Potency [50] was “inactive” and the Potency [51] was “inactive”. For the same compound, the Potency [52] was “inactive”, the Potency [53] was “inactive” and the Potency [54] was “inactive”. The Potency [55] was “inactive”, the Potency [56] was “inactive” and the Potency [57] was “inactive”.

From PubChem BioAssay (NCATS)
